Laboratory results published in PubChem BioAssay (NCI).
This is part of a sample that, as a whole, favours compounds with a hit. Of some 83,000 tested, about 20% had one in any assay.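 Cell lines were cultured in 96-well plates, exposed to a single compound concentration, and assessed for percent growth 48 hours later.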 Values without a mark were called inactive. Activity calls are given as the source filed them. Rule for the calls: active = growth percent below 10; inactive = the rest.

Key:
Assay in all cases: NCI-60 one-dose screen, 48 h (100 = growth as untreated, 0 = no growth, -100 = all killed)
Conditions in all cases: 10 µM unless noted
EKVX NSCLC = system: EKVX NSCLC
UO-31 renal = system: UO-31 renal
TK-10 renal = system: TK-10 renal
ACHN renal = system: ACHN renal
CAKI-1 renal = system: CAKI-1 renal
A498 renal = system: A498 renal
CCRF-CEM leukemia = system: CCRF-CEM leukemia
MOLT-4 leukemia = system: MOLT-4 leukemia
SN12C renal = system: SN12C renal

Compound | growth (EKVX NSCLC) | growth (UO-31 renal) | growth (TK-10 renal) | growth (ACHN renal) | growth (CAKI-1 renal) | growth (A498 renal) | growth (CCRF-CEM leukemia) | growth (MOLT-4 leukemia) | growth (SN12C renal)
CCN(CC)Cc1cc(Nc2c3ccc(Cl)cc3nc3c(C)cccc23)ccc1O | -40.4% (active) | -96.8% (active) | -60.5% (active) | -86.4% (active) | -41.1% (active) | -48% (active) | 4.19% (active) | -3.97% (active) | –
O=C(CCN1CCOCC1)Nc1ccc(Cn2nnc3c2C(=O)c2nnn(Cc4ccc(NC(=O)CCN5CCOCC5)cc4)c2C3=O)cc1 | – | 108% | 123% | 96.6% | 90.6% | 71.8% | -15.4% (active) | – | -40.7% (active)
Cc1cc(OCc2ccc(C(F)(F)F)cc2)c2c(c1)C(=O)C=C(NCCN1CCCC1)C2=O | – | 53.8% | 82.7% | 72.5% | 53.1% | 67.8% | 13% | 16.4% | 79.4%
Cc1nn(-c2ccccc2)c2nc(C)n(-c3ccc(Br)cc3)c(=O)c12 | 32.1% | 34.1% | 53.1% | 44.8% | 26.9% | -30.4% (active) | 13.6% | 19.8% | 48.6%
OC(c1cccc(C(F)(F)F)c1)c1cnccc1NC1CCCCCC1 (stereo not given) | 57.3% | 28.7% | 60.4% | 43.9% | 40.4% | 50.3% | 30.5% | 22.6% | 54.1%
O=C1/C(=C/c2ccc(Cl)cc2Cl)CN(S(=O)(=O)c2ccccc2)C/C1=C\c1ccc(Cl)cc1Cl | – | -61.4% (active) | -22.2% (active) | 2.01% (active) | -66.1% (active) | 76.4% | -13.2% (active) | 3.37% (active) | -47.5% (active)
COc1cc(/C=C2\CN(C(=O)CCN3CCC(=NO)CC3)C/C(=C\c3cc(OC)c(OC)c(OC)c3)C2=O)cc(OC)c1OC | -36.1% (active) | -96.2% (active) | – | -44.2% (active) | -77.2% (active) | -87.2% (active) | -37.3% (active) | 2.41% (active) | -9.11% (active)
Nc1cc(O)cc2cccnc12 | 104% | 48.1% | 104% | 77.3% | 80.1% | 118% | 86.6% | 93% | 72.5%
CC[C@H](CO)Nc1nc(NCc2ccccc2)n2ncc(C(C)C)c2n1 | 0.263% (active) | 10% | 15.6% | 4.26% (active) | 9.58% (active) | -21% (active) | -0.868% (active) | -12.9% (active) | 17.1%
Cc1ccc2c(c1)n([O-])c1cc(Cl)ccc1[n+]2=O | 94.6% | 88.9% | 130% | 114% | 111% | 87.9% | 34.9% | -9.08% (active) | 100%
CN1CCN(Cc2ccc(NC(=O)c3[nH]ncc3Nc3ncnc4[nH]ccc34)cc2)CC1 | 13% | 3.55% (active) | -61.8% (active) | 5.97% (active) | -1.63% (active) | -59% (active) | 4.71% (active) | -20.9% (active) | 13.3%
CN(C)CC(=O)Nc1ccc(Cn2nnc3c2C(=O)c2nnn(Cc4ccc(NC(=O)CN(C)C)cc4)c2C3=O)cc1 | – | -20.6% (active) | -14.2% (active) | -15.9% (active) | 41.9% | -91.3% (active) | -32.9% (active) | – | -47.3% (active)
CCCCCCCCCC(=O)Oc1ccc(/C(=C(/C)Cc2cccc(OC)c2)c2ccc(OCCN(C)C)cc2)cc1 | 94.7% | 92.5% | 109% | 110% | 102% | 95.8% | 103% | 115% | 99.2%
O=C1C=CC(Nc2ccccc2[N+](=O)[O-])C1Nc1ccccc1[N+](=O)[O-] (stereo not given) | -97.1% (active) | – | – | -96% (active) | -24.3% (active) | 96.8% | 10.5% | 29.4% | 36.9%
CC1=C(NCCN2CCCC2)C(=O)c2c(OCc3ccc(F)c(Cl)c3)cccc2C1=O | – | 42.8% | 69.1% | 83.8% | 50.2% | 38.7% | 40.6% | 44.3% | 71.2%
C=C1CCC2C3(C)COC(C)(C)OC3CCC2(C)C1C/C=C1/C(=O)OCC1OC(C)=O (stereo not given) | 53.5% | 64.6% | 68.7% | 24.3% | 19.3% | 116% | – | -16.8% (active) | 33%
O=C(N/N=C/c1ccc(O)cc1O)c1cccnc1 | – | 22.2% | 39.4% | 30.1% | 13.4% | 92% | 5.78% (active) | 3.3% (active) | 57.2%
C=C1C(=O)O[C@H]2[C@H]1CC/C(Cn1cc(Cn3ccc4ccccc43)nn1)=C\CC[C@@]1(C)O[C@@H]21 | 58.6% | -77.2% (active) | 16.8% | -52.9% (active) | 18.3% | 74.3% | -18.6% (active) | -8.31% (active) | 39.8%
COc1ccc(-c2cc(-c3ccc(N(C)C)cc3)nc(NC(=O)c3ccncc3)n2)cc1 | 99.8% | 72.1% | 105% | 98.7% | 95% | 76.5% | 96.8% | 111% | 104%
COc1ccc(C(=O)/C=C/c2c(Cl)c3c(c(OC)c2Cl)OCC(=O)N3)cc1 | – | 56.7% | 57.3% | 41.8% | 20.2% | 83.5% | 5.04% (active) | 0.538% (active) | 27.8%
O=C1Nc2ccccc2C12CC(c1ccccc1)=NN2 (stereo not given) | – | 57.6% | – | 59.3% | 22.8% | 63.7% | 49.2% | 38.7% | 68.6%
O=C(CCCN1CCOCC1)Nc1ccc(Cn2nnc3c2C(=O)c2nnn(Cc4ccc(NC(=O)CCCN5CCOCC5)cc4)c2C3=O)cc1 | – | 103% | 116% | 97.9% | 88.6% | 102% | -3.08% (active) | -21.5% (active) | -40.7% (active)
CC/C(=C(\c1ccc(O)cc1)c1ccc(OCCN(C)CCN(C)C(=O)CCCCC(=O)c2c(C)[nH]c(/C=C3\N=C(c4ccc[nH]4)C=C3OC)c2C)cc1)c1ccccc1 | – | 55.8% | 119% | 92.5% | 78.5% | 66.5% | 45.6% | 56% | 82.9%
COc1ccccc1-c1ccc2c(N)c(C(=O)c3ccc4c(c3)OCO4)sc2n1 | – | 78.5% | 73.8% | 88.6% | 70.2% | 60.1% | 60.2% | 36.6% | 64.2%
O=C1CC(c2nc3ccccc3[nH]2)CN1C1CCCCC1 (stereo not given) | – | 78.4% | 99.6% | 106% | 94.2% | 79.7% | 111% | 102% | 108%
CCCCNc1ccc2c3c1cccc3c(=O)n1c3ccccc3nc21 | – | 58.6% | 70.2% | 81.8% | 43.2% | 96.1% | 75% | 69.4% | 90.9%
O=C(Nc1ccc(F)cc1)Nc1ccc(CCO)cc1 | – | 94.1% | 112% | 110% | 103% | 85.9% | 107% | 102% | 101%
COc1ccc2nc3cc(Cl)ccc3c(N3CCN(c4ccnc(N5CCN(C)CC5)n4)CC3)c2c1 | – | 51.2% | – | 36.9% | 49.7% | 68.1% | -27.9% (active) | -24% (active) | 36.9%
COc1ccc2nc3cc(Cl)ccc3c(N3CCN(c4nccc(Nc5ccc(Cl)cc5)n4)CC3)c2c1 | – | 54.8% | 55.8% | 58.2% | 46.4% | – | 5.59% (active) | 3.98% (active) | 74%
